Experimental findings from PubChem BioAssay (NCI) are described below.

Molecules are shown by their SMILES. Compounds without any hit were thinned out: in the full panel of roughly 83,000, 20% have a hit.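 Step 1: grow cells in 96-well plates. Step 2: add test compound at a single concentration. Step 3: incubate 48 h. Step 4: record percent growth.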 Unmarked numbers belong to inactive results. Activity calls are given as the source filed them. Rule for the calls: active = growth percent below 10; inactive = the rest.

This test relates to HL-60(TB) leukemia. The test is described as follows: NCI-60 one-dose screen, 48 h (100 = growth as untreated, 0 = no growth, -100 = all killed). The conditions noted are these: 10 µM unless noted.
In the case of `COc1ccc(-c2nc3ccccn3c2-c2nnc(-c3cc(OC)c(OC)c(OC)c3)o2)cc1`, the growth was 85.6%.

In the case of `N#Cc1c2c(nc3n[nH]c(N)c13)CCCC2`, the growth is 87.3%.

Consider `O=C1Nc2ccccc2/C1=C/c1cn(C[C@@H](O)Cn2c3ccccc3c(=O)c3ccccc32)c2ccccc12`, for which the growth was 82%.

As for `CC(=O)Nc1ccc(S(=O)(=O)n2ccc(-c3ccc4c(c3)CCC(C)(C)O4)n2)cc1`, the growth is 91.9%.

`O=[N+]([O-])c1cccc(-c2cc(-c3cc(Br)ccc3O)[nH]n2)c1`: the growth was -17.1% (active).

As for `O=C(CCl)NC1c2ccccc2Oc2ccccc21`, the growth is 78.4%.

Turning to `CCc1ccc(Nc2ncnc3c2cnn3-c2cccc(Br)c2)cc1`, the growth is 114%.

`CCOC(=O)C1=C(C(=O)c2ccccc2)C(c2cccc([N+](=O)[O-])c2)C(C(=O)c2ccccc2)=C(C(=O)OCC)N1`: the growth was 66.8%.

`Cc1c(O)c(=O)ccn1-c1nc2ccccc2s1`: the growth is 98.3%.

Turning to `O=C(Nc1ncc([N+](=O)[O-])s1)c1cccc([N+](=O)[O-])c1`, the growth is 2.45% (active).

In the case of `CC(=O)OCCCCCCn1c2ccccc2c2c3c(c4c5ccccc5n(C)c4c21)C(=O)N(O)C3=O`, the growth is 41.2%.

As to `Clc1ccc(OCc2nc(-c3ccccc3)n[nH]2)c(Cl)c1`, the growth was 94.9%.

Regarding `CCNC(=O)C#Cc1ccc2c(C(=Nc3ccc(CN(C)C)cc3)c3ccccc3)c(O)[nH]c2c1`, the growth is -7.13% (active).

For `COc1ccc(-c2cc(NC(=O)Nc3ccc4ncsc4c3)no2)cc1`, the growth was 90.8%.

For the compound `O=C(/C=C/c1ccc([N+](=O)[O-])cc1)c1cccc(Nc2nc(Nc3ccccc3)nc(Nc3ccccc3)n2)c1`, the growth is 85.1%.

As to `Clc1nc(Cl)c2c(ncn2C/C=C\Cn2cnc3c(Cl)nc(Cl)nc32)n1`, the growth is -80.7% (active).

For the compound `NC1(C(=O)N[C@@H](CCO)c2ccc(Cl)cc2)CCN(c2ncnc3[nH]ccc23)CC1`, the growth is 60.7%.

Regarding `CCOC(=O)c1c(CN2CCN(C)CC2)nc2ccc(Cl)cc2c1-c1ccccc1`, the growth is 26.5%.

For `Nc1cc2nc3ccccc3sc-2cc1=O`, the growth was 6.95% (active).

With `Cc1nc2sc(C(=O)Nc3cccc4ccccc34)c(N)c2cc1C(=O)c1ccccc1`, the growth was -50.6% (active).

On to `CCCCCCCCCN(CCCCCCCCC)C(C)C(=O)c1ccc2cc(Br)c3ccccc3c2c1` (stereo not given), for which the growth is 102%.

For `N=C(N)c1ccc(-c2ccc(-c3ccc4ccccc4c3)s2)cc1`, the growth is 86.7%.

`O=c1c2cc(F)cc(Cl)c2sc2c(Cl)nc3ccccc3c12`: the growth is 115%.

In the case of `CC1=CC(C)(C)Nc2ccc(Cc3ccc4c(c3)C(C)=CC(C)(C)N4)cc21`, the growth was 122%.

For the compound `O=c1c2cc(Br)cc(Br)c2nc(-c2ccc(Cl)cc2)n1/N=C\c1ccccc1F`, the growth is 82%.

Turning to `CCOC(=O)C1=C(C)C(Cl)=N/C1=C\c1[nH]c(Cl)c(C)c1C(=O)OCC`, the growth is 95%.

As to `CCn1cc(CNc2ccc(C(=O)Nc3cc4cc(OC)c(OC)cc4c(C)n3)cc2)c(C)n1`, the growth was 0.232% (active).

Regarding `O=C(NCCOCCOCCOCCNC(=O)c1cc2c(o1)C(=O)c1ccccc1C2=O)NC12CC3CC(CC(C3)C1)C2`, the growth was 1.17% (active).

Consider `O=S(=O)(NCCNc1nccc(-c2c(-c3cccc(F)c3)nc3sccn23)n1)c1ccc(Br)cc1`, for which the growth is 90.5%.

Take `Cn1cc(-c2ccc3nc(-c4ccc(CC(=O)Nc5cc(C(C)(C)C)no5)cc4)cnc3c2)cn1`: the growth is 18.5% [30 µM].

`CS(=O)(=O)OC1CC(n2ccc(=O)[nH]c2=O)OC1COC(c1ccccc1)(c1ccccc1)c1ccccc1` (stereo not given): the growth was 97.6%.

For `O=c1ccn(C2CC=C(CO)O2)c(=O)[nH]1` (stereo not given), the growth was 91.9%.

Consider `Cc1nc([N+](=O)[O-])c(Sc2nncc(-c3ccccc3)n2)n1C`, for which the growth is 91.7%.

As for `CC1=C(NCCN2CCCC2)C(=O)c2c(OCc3ccc(C(F)(F)F)cc3)cccc2C1=O`, the growth is -20.6% (active).

As for `CCC1(CC)NC(=O)c2c(c3ccc(Cl)c(Cl)c3n2C)C1C#N` (stereo not given), the growth is 91.3%.

For the compound `COc1cccc(-c2nc3sccn3c2-c2ccnc(NCCNS(=O)(=O)c3ccccc3)n2)c1`, the growth was 69.9%.

With `COc1ccc(-c2cc(-c3ccc(Nc4nc(Nc5ccc(Cl)cc5)nc(Nc5ccc(Cl)cc5)n4)cc3)nc(N)c2C#N)cc1`, the growth is 28.3%.

Turning to `CCCCCCCCCCCC1=NC(C)(C)CN1CC(C)O` (stereo not given), the growth was -15.1% (active).

With `O=C(COc1ccc(/C=C2\CSc3ccccc3C2=O)cc1)Nc1nccs1`, the growth was -22.4% (active).

For `ClC1=C(Cl)C(Cl)=C(Cl)C1=Cc1ccc(Cl)cc1Cl`, the growth was -12.7% (active).
